# Screens (PubChem BioAssay)
# KB-V1 cytotox: kills drug-selected multidrug resistant KB-V1 cells. KB-V1 MDR cells viability, CellTiter-Glo, 72 h. Potency, µM (titrated, usually from 46.1 µM), hits mostly cytotoxic. hit rate 3.4% among 400,000; also: % is scaled to controls: 0 for no effect and ±100 for the full control effect; nearly all actives have a fitted effect of over 60% in size
#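 Cells of the MDR subline KB-V1 are plated, dosed with compound at multiple concentrations, and incubated 72 h at 37 degrees C; CellTiter-Glo is then added and luminescence read after 10 min.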
# HT1080-NT tox: kills 2HG-producing HT-1080-NT fibrosarcoma cells; HT-1080-NT fibrosarcoma viability, CellTiter-Glo ATP luminescence, 48 h; hit rate 1.6% among 360,000; AID 686970; Potency, µM (top dose mostly 46.1 µM), for inactives: at the highest dose activity, negative = less viability, actives largely listed as cytotoxic;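 also: NT is the 2HG producing partner of a matched IDH1 knockdown line; 0% = DMSO-treated cells and -100% = media-only wells without cells; nearly all actives have a fitted effect of over 55% in size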
#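 Luminescent CellTiter-Glo readout after 48 hours of compound exposure at 37 degrees C defined viability of HT-1080-NT cells. Activity was normalized to DMSO wells and cell-free media wells; concentration-response curves were fitted and assigned curve classes.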
# HT1080 IDH1KD tx: HT-1080 IDH1 knockdown cell toxicity (counter line) | HT-1080 IDH1 knockdown viability, ATP luminescence, 48 h | Potency, µM (top dose mostly 46.1 µM), inactives show top-dose activity, negative = toxicity, most hits filed as cytotoxic | hit rate 2% among 360,000;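 also: 0% = DMSO wells and -100% = cell-free medium wells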
#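 HT-1080-IDH1KD cells (IDH1 knocked down), 750/well in RPMI with 5% FBS, treated with compound 48 h at 37 degrees C. Viability by CellTiter-Glo luminescence, normalised to DMSO and no-cell wells; concentration-response curves classed.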
# SW480 rereplic: induces DNA re-replication in SW480 colon adenocarcinoma cells | SW480 DNA re-replication, Hoechst DNA content imaging, 48 h | Potency, µM (highest dose often 46.1 µM), inactives show at the top dose re-replication activation, usual class: activators | hit rate 1.8% among 340,000; also: % of control where 0% means no effect; nearly all actives have a fitted effect of over 55% in size
#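 Readout is total intensity of Hoechst-stained nuclei, excited at 405 nm and collected at 500-530 nm. Compound treatment lasted 48 hr at 37 C in 5% CO2 before staining.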
# KB-3-1 cytotox: kills parental KB-3-1 adenocarcinoma cells. KB-3-1 viability, CellTiter-Glo ATP luminescence, 72 h. Potency, µM (doses to about 46.1 µM), actives largely listed as cytotoxic. hit rate 1.4% among 400,000; also: % is scaled to controls: 0 for no effect and ±100 for the full control effect; nearly all actives have a fitted effect of over 60% in size
#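 Parental KB-3-1 adenocarcinoma cells in phenol-red-free DMEM with 10% FBS were pin-treated with compounds at several concentrations, incubated 72 h at 37 °C, and viability read by CellTiter-Glo luminescence; concentration-effect curves were fitted after normalization.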
# MCF10A rerep: induces DNA re-replication in MCF 10a normal breast cells; MCF 10A DNA re-replication, Hoechst nuclear intensity, 48 h; Potency, µM (top dose mostly 46.1 µM), without a hit: at the highest dose activity, positive = re-replication, hits mostly activators; hit rate 2.9% among 350,000; AID 624296; also: % of control where 0% means no effect; nearly all actives have a fitted effect of over 50% in size
# Starred values were filed as active, the others as inactive; i = inactive; ? = inconclusive; / = no result shown. Hits are enriched below; roughly 8% of the tested compounds scored in any of these assays. Calls follow the shape of the dose curve; as a rule, active = well fitted curve in the direction sought with a large enough effect; inconclusive = small, poorly fitted or top-dose-only effect, or another doubt; inactive = no such curve, though single readings can be large; an effect the other way counts as inactive or inconclusive. Potency is read from the fitted curve at half-maximal effect.
SMILES,KB-V1 cytotox,HT1080-NT tox,HT1080 IDH1KD tx,SW480 rereplic,KB-3-1 cytotox,MCF10A rerep
COc1cccc(N2CCN(C(=O)c3ccc(CS(=O)c4ccccc4Cl)o3)CC2)c1 (configuration not stated),i,?,0.0082µM*,0.52µM*,0.0082µM*,17%
O=C(/C=C/c1ccco1)Nc1ccc2c(c1)OCO2,?,13µM*,21µM*,?,?,?
O=C(OCc1ccccc1)/C(=C/c1cccc(Br)c1)NC(=O)c1ccco1,?,-13%,-20%,?,i,1%
CCOc1ccc(S(=O)(=O)Nc2cc(C)ccn2)c2ccccc12,18µM*,2%,-6%,13%,?,24%
COc1cccc(/C=C2/SC(=S)N(CCC(=O)N3CCOCC3)C2=O)c1,?,-17%,?,9%,16µM*,?
NC1=NC(=O)C(Cc2cc(Cl)ccc2Cl)S1 (configuration not stated),i,-7%,-10%,-2%,i,5%
O=S(=O)(c1ccccc1)N(Cc1ccccc1)c1ccccn1,8.2µM*,5%,4%,-10%,?,-2%
COc1ccc(CCN(C)C(=O)COc2ccc(C(=O)c3ccccc3)cc2)cc1OC,i,-8%,-6%,2%,i,1%
CCOC(=O)C1=C(O)/C(=C/c2ccc(-c3ccccc3C(=O)O)o2)SC1=Nc1ccc(OC)cc1,i,0%,2%,-2%,i,4%
COc1ccc(S(=O)(=O)NCc2ccncc2)cc1NC(=O)c1ccc(Cl)cc1,i,-20%,-4%,-344%,i,1%
COc1cccc(-c2nc(N3CCC(C)CC3)c3ccccc3n2)c1O,16µM*,?,?,0%,i,23%
O=C(Oc1cc(=O)oc2ccccc12)c1ccccc1,i,16µM*,16µM*,4.1µM*,5.2µM*,7.3µM*
COc1ccccc1NC(=O)C(=O)N/N=C(\C)CC(=O)Nc1ccc(OCc2ccccc2)cc1,i,-1%,-6%,-1%,?,17%
Cc1ccc(NC(=O)c2ccc3c(O)c(S(=O)(=O)c4ccc(Cl)cc4)c(=O)[nH]c3c2)cc1,i,/,/,/,i,/
O=C(C[n+]1cccc2ccccc21)c1ccc(NC(=O)c2ccccc2)cc1,i,-9%,-8%,-3%,i,0%
CCc1ccc(-c2nc(SCC(=O)N3CCOCC3)n[nH]2)cc1,i,-6%,-2%,0%,?,6%
CCC(C)NC(=O)c1sc2nc(C)c(C(=O)Nc3ccc(C)cc3C)c(-c3ccc(Br)cc3)c2c1N (configuration not stated),i,/,/,/,i,/
Cn1c(-c2ccc(F)cc2)cnc1NCc1ccc(C#N)cc1,21µM*,-12%,-24%,-2%,i,11%
O=C(c1ccc(CS(=O)(=O)c2cccc(C(F)(F)F)c2)o1)N1CCN(c2ccccn2)CC1,18µM*,1%,-4%,1%,i,?
Cc1ccc(-n2c(C)n[nH]c2=S)cc1,?,21%,-1%,4%,i,1%
N#CCSc1nnc(COc2cccc3ccccc23)n1-c1ccccc1,16µM*,?,?,5%,16µM*,?
O=S(=O)(Nc1ccc(S(=O)(=O)Nc2nccs2)cc1)c1ccc2c(c1)OCCO2,i,-20%,?,?,i,21µM*
NC(=O)c1cc(-c2ccccc2)sc1NC(=O)CN1CCCCC1,i,?,15µM*,2%,i,?
COc1ccc(C(=O)CN2C(=O)C(C)(C)Oc3ccc(C(=O)N4CCCCCC4)cc32)cc1,18µM*,-1%,3%,4%,i,22%
CCOC(=O)c1c(C)oc2nc(C)nc(N3CCN(c4ccccc4F)CC3)c12,i,/,/,/,i,/
Cc1cc(O)c(C(c2cccc(F)c2)N2CCC(C)CC2)c(=O)n1Cc1ccco1 (configuration not stated),?,/,/,/,i,/
